35 compounds from PubChem BioAssay (EPA / NIEHS) can be followed below.

Activity calls are given as the source filed them. How the source made its calls: active means hit-call score of the fitted dose curve at least 0.9, where 1 is the maximum; inactive means score below 0.9.

Read-out in the first assay: ABC Transporter (ABCB11), ABCB11 (gene 8647)
Kind of assay: LTEA_HepaRG_ABCB11: Life Technologies and Expression Analysis (LTEA) Assay for ABC Transporter (ABCB11) using HepaRG (AID 2283463). The note with it: mRNA level, 48 h; actives raise or lower the signal. The method in brief: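 Differentiated human HepaRG cells were exposed for 48 h in serum-free induction medium to eight half-log concentrations up to 100 uM in 0.5% DMSO. ABCB11 mRNA was quantified by qRT-PCR, normalized to ACTB, GAPDH and POLR2A, and fitted bidirectionally versus DMSO.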
Regarding `COc1cccc(C(=O)NN(C(=O)c2cc(C)cc(C)c2)C(C)(C)C)c1C`, the half-maximal activity concentration (AC50) is 19.5 µM (active).
For `O=C(O)c1cc(Oc2ccc(C(F)(F)F)cc2Cl)ccc1[N+](=O)[O-]`, the compound was classed as inactive.
Take `Cc1cc(C2CC2)nc(Nc2ccccc2)n1`: the concentration at half-maximal activity (AC50) was 74.6 µM (active).
With `CNC(=O)Oc1cccc2c1OC(C)(C)O2`, the result was inactive.
Same read-out and setting: then `CC(C1CC1)C(O)(Cn1cncn1)c1ccc(Cl)cc1` (stereo not given), with “inactive”; and `CSc1nnc(C(C)(C)C)c(=O)n1N`, with “inactive”.
In the case of `CCCOCC(=Nc1ccc(Cl)cc1C(F)(F)F)n1ccnc1`, the AC50 is 17.6 µM (active).
With `COP(=O)(NC(C)=O)SC` (stereo not given), the result was inactive.
In the case of `CCOC(=O)COc1cc(-c2nn(C)c(OC(F)F)c2Cl)c(F)cc1Cl`, the outcome was inactive.
The same measure, in the same setting: then `CN(C)C(=O)Nc1cccc(C(F)(F)F)c1`, with “inactive”; and `Nc1nc(N)nc(NC2CC2)n1`, with “inactive”; and `CN(C)NC(=O)CCC(=O)O`, with “inactive”.
For the compound `CNC(=O)ON=C(SC)C(=O)N(C)C`, the result was inactive.
Same read-out and setting: the entry for `CCc1cccc(C)c1N(C(=O)CCl)C(C)COC` (stereo not given) is “inactive”.
Still for that read-out and setting: then `CCOP(=S)(OCC)Oc1ccc2c(C)c(Cl)c(=O)oc2c1`, with “inactive”.
`CNc1cnn(-c2cccc(C(F)(F)F)c2)c(=O)c1Cl`: the AC50 was 20.1 µM (active).
On to `CC(C)[C@H](C(=O)O[C@H](C#N)c1cccc(Oc2ccccc2)c1)c1ccc(Cl)cc1`, for which the result was inactive.
Same read-out and setting: then `COc1ccc(C(=CC(=O)N2CCOCC2)c2ccc(Cl)cc2)cc1OC`, with “inactive”.
As to `CCOP(=O)(NC(C)C)Oc1ccc(SC)c(C)c1` (stereo not given), the AC50 was 5.28 µM (active).
The same measure, in the same setting: then `CSc1nc(NC(C)C)nc(NC(C)C)n1`, with 56.7 µM (active).
With `CC1(C(=O)Nc2ccc(O)c(Cl)c2Cl)CCCCC1`, the result was inactive.
On the same count and under the same terms, then `CCNc1nc(Cl)nc(NC(C)(C)C#N)n1`, with “inactive”.
For `CNC(=O)ON=C(C)SC`, the concentration at half-maximal activity (AC50) is 16.7 µM (active).
Same read-out and setting: the figure for `Nc1c(Cl)cc([N+](=O)[O-])cc1Cl` is 37.4 µM (active).
For the compound `CC(COc1ccc(Oc2ccccc2)cc1)Oc1ccccn1` (stereo not given), the outcome was inactive.
As for `C#CC(C)(C)NC(=O)c1cc(Cl)cc(Cl)c1`, the compound was called inactive.
The same measure, in the same setting: then `CCCSP(=O)(OCC)Oc1ccc(Br)cc1Cl` (stereo not given), with “inactive”.
In the case of `FC(F)C(F)(F)OCC(Cn1cncn1)c1ccc(Cl)cc1Cl` (stereo not given), the half-maximal activity concentration (AC50) is 36.6 µM (active).
As to `C[Si](Cn1cncn1)(c1ccc(F)cc1)c1ccc(F)cc1`, the AC50 was 34.5 µM (active).
In the case of `CCOP(=S)(OCC)Oc1cc(C)nc(C(C)C)n1`, the outcome was inactive.
As for `CCCCN(CC)c1c([N+](=O)[O-])cc(C(F)(F)F)cc1[N+](=O)[O-]`, the compound was classed as inactive.
The same measure, in the same setting: the entry for `C#CCC1=C(C)C(OC(=O)C2C(C=C(C)C)C2(C)C)CC1=O` (stereo not given) is “inactive”; for `CCOP(=S)(OCC)Oc1ccc([N+](=O)[O-])cc1` it is “inactive”.
With `CCCSP(=O)(OCC)SCCC`, the call was inactive.
For the compound `Cc1ccn2nc(S(=O)(=O)Nc3c(F)cccc3F)nc2n1`, the compound was classed as inactive.

Read-out in another assay: ABC Transporter (ABCC2), ABCC2 (gene 1244)
The assay can be described thus: LTEA_HepaRG_ABCC2: Life Technologies and Expression Analysis (LTEA) Assay for ABC Transporter (ABCC2) using HepaRG (AID 2283464). The following applies: mRNA level, 48 h; actives raise or lower the signal. The method in brief:
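qRT-PCR (TaqMan, Fluidigm array) read-out of ABCC2 mRNA, normalized to three housekeeping genes. Differentiated HepaRG cells were treated 48 h in serum-free induction medium with 8-point half-log series from 100 uM in 0.5% DMSO; curves fitted bidirectionally relative to DMSO.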
`COc1cccc(C(=O)NN(C(=O)c2cc(C)cc(C)c2)C(C)(C)C)c1C`: the AC50 was 8.52 µM (active).
Same read-out and setting: the figure for `O=C(O)c1cc(Oc2ccc(C(F)(F)F)cc2Cl)ccc1[N+](=O)[O-]` is 50 µM (active).
As for `Cc1cc(C2CC2)nc(Nc2ccccc2)n1`, the compound was classed as inactive.
On the same count and under the same terms, the entry for `CNC(=O)Oc1cccc2c1OC(C)(C)O2` is “inactive”; for `CC(C1CC1)C(O)(Cn1cncn1)c1ccc(Cl)cc1` (stereo not given) it is “inactive”; for `CSc1nnc(C(C)(C)C)c(=O)n1N` it is “inactive”.
In the case of `CCCOCC(=Nc1ccc(Cl)cc1C(F)(F)F)n1ccnc1`, the AC50 was 78.4 µM (active).
As to `COP(=O)(NC(C)=O)SC` (stereo not given), the result was inactive.
On to `CCOC(=O)COc1cc(-c2nn(C)c(OC(F)F)c2Cl)c(F)cc1Cl`, for which the AC50 is 50 µM (active).
Consider `CN(C)C(=O)Nc1cccc(C(F)(F)F)c1`, for which the compound was called inactive.
For `Nc1nc(N)nc(NC2CC2)n1`, the compound was classed as inactive.
Same read-out and setting: the entry for `CN(C)NC(=O)CCC(=O)O` is “inactive”; for `CNC(=O)ON=C(SC)C(=O)N(C)C` it is “inactive”.
On the same count and under the same terms, the entry for `CCc1cccc(C)c1N(C(=O)CCl)C(C)COC` (stereo not given) is “inactive”.
The same measure, in the same setting: the entry for `CCOP(=S)(OCC)Oc1ccc2c(C)c(Cl)c(=O)oc2c1` is “inactive”.
As for `CNc1cnn(-c2cccc(C(F)(F)F)c2)c(=O)c1Cl`, the compound was called inactive.
As to `CC(C)[C@H](C(=O)O[C@H](C#N)c1cccc(Oc2ccccc2)c1)c1ccc(Cl)cc1`, the half-maximal activity concentration (AC50) is 50 µM (active).
The same measure, in the same setting: then `COc1ccc(C(=CC(=O)N2CCOCC2)c2ccc(Cl)cc2)cc1OC`, with 11 µM (active).
For `CCOP(=O)(NC(C)C)Oc1ccc(SC)c(C)c1` (stereo not given), the call was inactive.
Turning to `CSc1nc(NC(C)C)nc(NC(C)C)n1`, the outcome was inactive.
Same read-out and setting: the entry for `CC1(C(=O)Nc2ccc(O)c(Cl)c2Cl)CCCCC1` is “inactive”.
Turning to `CCNc1nc(Cl)nc(NC(C)(C)C#N)n1`, the concentration at half-maximal activity (AC50) is 5.92 µM (active).
As to `CNC(=O)ON=C(C)SC`, the call was inactive.
Consider `Nc1c(Cl)cc([N+](=O)[O-])cc1Cl`, for which the half-maximal activity concentration (AC50) is 84.2 µM (active).
For `CC(COc1ccc(Oc2ccccc2)cc1)Oc1ccccn1` (stereo not given), the AC50 was 29.2 µM (active).
Still for that read-out and setting: the figure for `C#CC(C)(C)NC(=O)c1cc(Cl)cc(Cl)c1` is 27.3 µM (active).
With `CCCSP(=O)(OCC)Oc1ccc(Br)cc1Cl` (stereo not given), the call was inactive.
Take `FC(F)C(F)(F)OCC(Cn1cncn1)c1ccc(Cl)cc1Cl` (stereo not given): the AC50 is 75.9 µM (active).
On to `C[Si](Cn1cncn1)(c1ccc(F)cc1)c1ccc(F)cc1`, for which the half-maximal activity concentration (AC50) is 50 µM (active).
Consider `CCOP(=S)(OCC)Oc1cc(C)nc(C(C)C)n1`, for which the result was inactive.
The same measure, in the same setting: then `CCCCN(CC)c1c([N+](=O)[O-])cc(C(F)(F)F)cc1[N+](=O)[O-]`, with “inactive”.
Take `C#CCC1=C(C)C(OC(=O)C2C(C=C(C)C)C2(C)C)CC1=O` (stereo not given): the AC50 was 19.6 µM (active).
Turning to `CCOP(=S)(OCC)Oc1ccc([N+](=O)[O-])cc1`, the outcome was inactive.
As to `CCCSP(=O)(OCC)SCCC`, the AC50 was 20.3 µM (active).
With `Cc1ccn2nc(S(=O)(=O)Nc3c(F)cccc3F)nc2n1`, the compound was called inactive.

Broadly, the AC50 is the midpoint of the concentration-response curve, whichever way the signal moves.
